FBW7 act: human FBW7 E3 ligase activation, primary screen. Q969H0. AlphaScreen FBW7–phospho-cyclin E peptide binding, activator screen. normalized activity (activation), % at 26.1 µM. hit rate 0.13% among 650,000. AID 1259310; in the data active = normalized activity above about 1.9%;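 also: purified mutant Fbw7 with reduced substrate affinity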
Target sequence (Q969H0 whole entry, looked up): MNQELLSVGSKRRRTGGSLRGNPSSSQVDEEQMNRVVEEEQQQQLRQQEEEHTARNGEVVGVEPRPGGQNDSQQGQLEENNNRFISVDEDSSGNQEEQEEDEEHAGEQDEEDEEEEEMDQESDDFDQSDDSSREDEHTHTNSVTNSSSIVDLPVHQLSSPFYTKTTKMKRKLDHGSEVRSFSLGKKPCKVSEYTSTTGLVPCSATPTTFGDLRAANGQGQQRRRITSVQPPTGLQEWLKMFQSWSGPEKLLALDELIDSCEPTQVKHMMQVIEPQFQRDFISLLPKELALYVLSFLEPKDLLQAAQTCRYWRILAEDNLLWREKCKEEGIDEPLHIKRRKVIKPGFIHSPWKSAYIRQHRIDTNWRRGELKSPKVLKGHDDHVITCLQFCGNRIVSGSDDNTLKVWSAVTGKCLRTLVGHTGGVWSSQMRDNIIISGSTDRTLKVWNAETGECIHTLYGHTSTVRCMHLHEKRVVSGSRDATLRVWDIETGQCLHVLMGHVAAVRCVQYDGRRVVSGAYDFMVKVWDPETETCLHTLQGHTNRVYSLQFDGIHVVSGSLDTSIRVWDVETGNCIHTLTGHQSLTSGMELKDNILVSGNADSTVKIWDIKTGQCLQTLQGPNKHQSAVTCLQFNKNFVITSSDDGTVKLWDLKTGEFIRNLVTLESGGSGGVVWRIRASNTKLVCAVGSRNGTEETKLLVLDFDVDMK
MITF primary: blocks human microphthalmia-associated transcription factor; AlphaScreen MITF homodimerization, bead proximity signal; hit rate 0.91% among 650,000; inhibition, % at 2.6 µM; O75030; in the data active = inhibition above about 50%;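 also: 0% = vehicle wells with protein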
GPR151 ag: activators of human GPR151. PathHunter beta-arrestin GPR151 cells, luminescence. activation, % at 11.2 µM. hit rate 1% among 650,000; in the data active = activation above about 4.9%;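 also: 0% = median of compound wells and 100% = cells with positive control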
TEAD-YAP block: TEAD-YAP interaction inhibition; inhibition, % at 9.12 µM; HEK-TIYL cells, TEAD-Gal4/YAP UAS-luciferase luminescence; hit rate 1.4% among 640,000; AID 1259422; in the data active = inhibition above about 32%;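 also: 0% = median of test compound wells and 100% = reference inhibitor wells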
* hit, by the source's call. Shown are actives, neighbours in structure and some others; about 3.5% of the full set was active somewhere.

Results for Cc1ccc(C)c(-c2csc(NC(=O)c3ccccc3)n2)c1 ?
FBW7 act: 0; MITF primary: 11; GPR151 ag: 0; TEAD-YAP block: -25

Results for CC(C)Oc1ccc(C(=O)Nc2nnc(-c3ccccn3)o2)cc1 ?
FBW7 act: 0; MITF primary: 7; GPR151 ag: -7; TEAD-YAP block: 36*

Results for COC(=O)c1ccc2c(c1)sc1nc(-c3ccccc3)cn12 ?
FBW7 act: 0; MITF primary: -1; GPR151 ag: -6; TEAD-YAP block: 65*

Results for NS(=O)(=O)c1cccc(Nc2nccc(-c3ccccc3)n2)c1 ?
FBW7 act: 0; MITF primary: 4; GPR151 ag: -1; TEAD-YAP block: 91*

What do the screens show for `CCN1/C(=C/c2ccc3cc(OC)ccc3[n+]2CC)Sc2ccc(Cl)cc21`?
FBW7 act: 0; MITF primary: 2; GPR151 ag: 0; TEAD-YAP block: 77*

What do the screens show for `Cc1cccc(NC(=O)Cc2csc(Nc3ccc(F)cc3)n2)c1`?
FBW7 act: 0; MITF primary: -2; GPR151 ag: 0; TEAD-YAP block: -10

How did O=C(NCCOc1ccccc1)c1csc(Nc2ccc(-n3ccnc3)cc2)n1 do in these assays?
FBW7 act: 0; MITF primary: 15; GPR151 ag: 2; TEAD-YAP block: 45*

What do the screens show for `CC1=NN(c2nc3ccccc3s2)C(=O)/C1=C(\C)N(C)C`?
FBW7 act: 0; MITF primary: 5; GPR151 ag: -10; TEAD-YAP block: 43*

How did CC(C)NCC(O)CNC(C)C1COc2ccccc2O1 (stereo unspecified) do in these assays?
FBW7 act: 0; MITF primary: -3; GPR151 ag: 3; TEAD-YAP block: -1

How did CC(C)[C@H]1NC(=O)[C@H]2CN(C(=O)c3ccccc3)CCN2C1=O do in these assays?
FBW7 act: 0; MITF primary: 4; GPR151 ag: 1; TEAD-YAP block: -12

Results for Cc1ccccc1-n1ncc2c(SCC(=O)Nc3ccc4c(c3)OCCO4)ncnc21 ?
FBW7 act: 0; MITF primary: 10; GPR151 ag: 1; TEAD-YAP block: 7

What do the screens show for `CCOCCSc1nc2c(c(=O)n(C)c(=O)n2C)n1Cc1ccccc1`?
FBW7 act: 0; MITF primary: -1; GPR151 ag: 1; TEAD-YAP block: -2

What do the screens show for `COc1cccc(C=Nc2ccc3[nH]ncc3c2)c1O`?
FBW7 act: 6.3*; MITF primary: 3; GPR151 ag: 0; TEAD-YAP block: 11

What do the screens show for `C/C(CC(=O)Nc1ccc(F)cc1F)=N\NC(=O)c1ccc(O)cc1`?
FBW7 act: 2.1*; MITF primary: 16; GPR151 ag: -1; TEAD-YAP block: -17

How did COc1ccccc1C1C2CN(Cc3ccccc3)CC=C2C(C#N)=C(N)C1(C#N)C#N (stereo unspecified) do in these assays?
FBW7 act: 1.9*; MITF primary: 4; GPR151 ag: 0; TEAD-YAP block: 7

What do the screens show for `Cn1c(=O)c2c(ncn2CCn2cnc3c2c(=O)n(C)c(=O)n3C)n(C)c1=O`?
FBW7 act: 0; MITF primary: 2; GPR151 ag: -2; TEAD-YAP block: 1

How did COCCNC(=S)NNC(=O)CSCc1ccccc1Br do in these assays?
FBW7 act: 2.8*; MITF primary: 21; GPR151 ag: 1; TEAD-YAP block: 1

What do the screens show for `O=C(CCC1CCCC1)Nc1ccc2c(c1)C(=O)NCCO2`?
FBW7 act: 0; MITF primary: 6; GPR151 ag: -1; TEAD-YAP block: -63

How did Nc1ncnc(N(c2ccccc2)C2CCCCC2)c1[N+](=O)[O-] do in these assays?
FBW7 act: 0; MITF primary: 16; GPR151 ag: 1; TEAD-YAP block: -5

Results for COc1ccc(N2CCN(C(=O)C34CC5CC(CC(C5)C3)C4)CC2)cc1 ?
FBW7 act: 0; MITF primary: 4; GPR151 ag: 2; TEAD-YAP block: -4

Results for CC1CN(Cc2ccccc2)c2nc3c(c(=O)n(Cc4ccccc4)c(=O)n3C)n2C1 (stereo unspecified) ?
FBW7 act: 0; MITF primary: 9; GPR151 ag: -1; TEAD-YAP block: 1

Results for Cc1cc(S(=O)(=O)N2CCCc3ccccc32)ccc1-n1cnnn1 ?
FBW7 act: 2.1*; MITF primary: 17; GPR151 ag: 0; TEAD-YAP block: 3

What do the screens show for `COc1ccc(OC)c(/C=C2\SC(N)=NC2=O)c1`?
FBW7 act: 0; MITF primary: 58*; GPR151 ag: 1; TEAD-YAP block: -21

Results for Cc1occc1C(=O)N/N=C/c1cc(Br)ccc1O ?
FBW7 act: 0; MITF primary: 18; GPR151 ag: -4; TEAD-YAP block: 47*

What do the screens show for `OCCCNc1ccc2ncc(-c3ccccc3)n2n1`?
FBW7 act: 0; MITF primary: 9; GPR151 ag: 0; TEAD-YAP block: 43*

What do the screens show for `COc1ccc2c(c1)CC(c1nc3ccc(-c4cn[nH]c4)cc3[nH]1)NC2` (stereo unspecified)?
FBW7 act: 0; MITF primary: 25; GPR151 ag: 0; TEAD-YAP block: 25

How did Cc1cc(C)n(CC(=O)N2CCCC(c3[nH]ncc3-c3ccncc3)C2)n1 (stereo unspecified) do in these assays?
FBW7 act: 0; MITF primary: -5; GPR151 ag: 0; TEAD-YAP block: 17

How did CCOC(=O)c1ccc2c(c1)sc1nc(-c3ccccc3)cn12 do in these assays?
FBW7 act: 0; MITF primary: 4; GPR151 ag: -6; TEAD-YAP block: 54*

How did O=C(NCCOc1ccccc1)c1ccc2ccccc2n1 do in these assays?
FBW7 act: 0; MITF primary: -14; GPR151 ag: -1; TEAD-YAP block: 53*

How did Cc1ncn(-c2ccc(Nc3nccc(Nc4cccnc4)n3)cc2)n1 do in these assays?
FBW7 act: 0; MITF primary: 8; GPR151 ag: 0; TEAD-YAP block: 6

What do the screens show for `COc1ccc(/C(C)=N/NC(=S)NCCc2ccccc2)c(O)c1`?
FBW7 act: 0; MITF primary: 87*; GPR151 ag: -1; TEAD-YAP block: 2

What do the screens show for `COC(=O)c1ccc(-c2ccc(/C=C(\C#N)c3nc(N)c(C#N)c(N)c3C#N)o2)cc1`?
FBW7 act: 4.7*; MITF primary: 18; GPR151 ag: 0; TEAD-YAP block: 12

How did COC(=O)C1=C(C)NC(=O)NC1c1cc(OC)c(O)c([N+](=O)[O-])c1 (stereo unspecified) do in these assays?
FBW7 act: 0; MITF primary: 5; GPR151 ag: 1; TEAD-YAP block: -17

What do the screens show for `CCOC(=O)c1[nH]c(C)c(C(=O)/C=C/c2ccc(N(C)C)c([N+](=O)[O-])c2)c1C`?
FBW7 act: 0; MITF primary: 13; GPR151 ag: 1; TEAD-YAP block: 50*

What do the screens show for `CN(Cc1ccccc1)C(=O)CCc1nnc(CCc2c[nH]c3ccccc23)o1`?
FBW7 act: 0; MITF primary: 12; GPR151 ag: -1; TEAD-YAP block: 0

How did Cc1c(C(=O)NCc2ccccc2Cl)sc2ncn(C)c(=O)c12 do in these assays?
FBW7 act: 0; MITF primary: 1; GPR151 ag: -1; TEAD-YAP block: -11

Results for Cc1ccc(S(=O)(=O)N[C@@H]2COC(=O)C/C=C/[C@H](C)COC(=O)N[C@@H](C)C(=O)C/C=C/[C@H]2C)cc1 ?
FBW7 act: 0; MITF primary: 1; GPR151 ag: 3

Bioassay records: PubChem BioAssay, The Scripps Research Institute Molecular Screening Center
